Some test systems named below: T-47D breast; BT-549 breast; MDA-MB-435 melanoma; SW-620 colon; MCF7 breast; HCT-116 colon; HCC-2998 colon; KM12 colon.
Holding throughout (assay): NCI-60 one-dose screen, 48 h (100 = growth as untreated, 0 = no growth, -100 = all killed)
Settings in all cases: 10 µM unless noted

The panel holds about 83,000 compounds, 20% with a hit somewhere; the sample as a whole holds those more often.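 Cells were grown in 96-well plates and exposed to the test compound at a single concentration for 48 hours; results are reported as percent growth, with values below 10 considered active.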 A number with no mark means an inactive call. Calls of active or inactive are those of the source.

Growth data for 15 compounds are collected here from PubChem BioAssay (NCI).

For the compound `C=C(c1ccc(OC)c(/C=C/C(=O)c2ccc3c(c2)OCO3)c1)c1cc(OC)c(OC)c(OC)c1`, the growth in the assay on T-47D breast was 8.67% (active); with BT-549 breast it was 12.7%; with MDA-MB-435 melanoma, 23.2%; in the assay on SW-620 colon, 5.67% (active); in the assay on MCF7 breast, 16.1%; in the assay on HCT-116 colon, 2.56% (active). For the same compound, the values for the growth in the assay with HCC-2998 colon and with KM12 colon were 9.86% (active) and 4.46% (active), respectively.
On to `S=C(c1ccc2c(c1)OCO2)N1CCN(c2cccc(Cl)c2)CC1`, for which the growth with T-47D breast was 11.6%; in the assay with BT-549 breast, 52.4%; in the assay on MDA-MB-435 melanoma, -37.7% (active); with SW-620 colon, 4.12% (active); with MCF7 breast, -0.55% (active); in the assay with HCT-116 colon it was 13.7%. For the same compound, the results for the growth in the assay with HCC-2998 colon and with KM12 colon were -13.1% (active) and 12.6%, respectively.
For `COc1cccc(C(=O)NNc2nc(Cl)nc(Cl)n2)c1`, the growth in the assay with T-47D breast is 91.6%; with BT-549 breast, 103%; in the assay on MDA-MB-435 melanoma it was 105%; in the assay with SW-620 colon, 107%; in the assay with MCF7 breast, 82.8%; in the assay on HCT-116 colon, 108%. Also, the figures for the growth in the assay with HCC-2998 colon and with KM12 colon were 95.2% and 105%, respectively.
For the compound `COc1cc2c(cc1OCCCCN1CCN(C(=S)SCCC(C#N)(c3ccccc3)c3ccccc3)CC1)N=C[C@@H]1CCCN1C2=O`, the growth was -13.3% (active) in the assay with T-47D breast; -91.8% (active) in the assay with BT-549 breast; -17% (active) with MDA-MB-435 melanoma; -95.6% (active) in the assay with SW-620 colon; -93.4% (active) in the assay with MCF7 breast; -62.1% (active) in the assay on HCT-116 colon. For the same compound, the growth in the assay with HCC-2998 colon is -72.3% (active); in the assay on KM12 colon, -60.9% (active).
Regarding `CCCCCCCCCCCCCCCCCC1=NC(C)(C)CN1CC(C)O` (stereo not given), the growth was 72.6% in the assay with T-47D breast; 101% with BT-549 breast; 50.9% with MDA-MB-435 melanoma; 3.6% (active) in the assay with SW-620 colon; 42.4% with MCF7 breast; 7.84% (active) with HCT-116 colon. Besides, the figures for the growth with HCC-2998 colon and in the assay on KM12 colon were 75.3% and 44.1%, respectively.
Take `NC(=O)c1cnc(Nc2cccc(N)c2)nc1NCCCNC(=O)C1CCC1`: the growth in the assay with T-47D breast was 106%; in the assay on BT-549 breast, 26.7%; in the assay on MDA-MB-435 melanoma, 82.6%; with SW-620 colon, 86.8%; in the assay with MCF7 breast, 74.7%; in the assay on HCT-116 colon, 65.5%. Moreover, the growth in the assay on HCC-2998 colon is 103%; with KM12 colon, 74.8%.
With `Cc1cccc[n+]1C1c2ccccc2-c2ccccc21`, the growth is 60.8% with T-47D breast; 86.8% with BT-549 breast; 102% with MDA-MB-435 melanoma; 103% in the assay on SW-620 colon; 95.1% in the assay on MCF7 breast; 78.5% in the assay on HCT-116 colon. The growth with HCC-2998 colon was 105%; in the assay on KM12 colon it was 101%.
As to `O=C(Cn1nnc2ccccc21)N/N=C/c1c[nH]c2ccccc12`, the growth in the assay with T-47D breast was 37.1%; in the assay on BT-549 breast, 52.4%; in the assay with MDA-MB-435 melanoma, -15.9% (active); in the assay on SW-620 colon, 25.3%; with MCF7 breast, 22%; with HCT-116 colon it was 26.9%. Further, the growth in the assay with HCC-2998 colon is 78.8%; in the assay on KM12 colon it was 22.6%.
As to `Clc1c(Cl)[n+](Cc2ccc3ccccc3c2)cn1Cc1ccc2ccccc2c1`, the growth was -3.8% (active) in the assay with T-47D breast; -69.5% (active) with BT-549 breast; -31.4% (active) in the assay with MDA-MB-435 melanoma; 34.4% in the assay with SW-620 colon; 11.8% with MCF7 breast; 7.02% (active) in the assay on HCT-116 colon. Also, the growth with HCC-2998 colon is 16%; in the assay with KM12 colon, -67.6% (active).
As for `N=C(N)c1ccc(-c2ccc(-c3ccccc3)s2)cc1`, the growth in the assay on T-47D breast was 44.5%; in the assay on BT-549 breast it was 90.6%; in the assay with MDA-MB-435 melanoma, 12%; in the assay on SW-620 colon, -46.2% (active); in the assay with MCF7 breast, 13.8%; in the assay with HCT-116 colon, -55.1% (active). The growth was -27.7% (active) with HCC-2998 colon and -7.55% (active) in the assay with KM12 colon.
As to `O=C(/C=C/c1cccc(Cl)c1Cl)Nc1ncc(Cc2ccccc2Cl)s1`, the growth is 43.8% with T-47D breast; 76.7% in the assay on BT-549 breast; -46.5% (active) in the assay on MDA-MB-435 melanoma; 27% in the assay on SW-620 colon; 12.7% with MCF7 breast; 24.2% in the assay with HCT-116 colon. The growth in the assay on HCC-2998 colon is 76.3%; in the assay on KM12 colon it was 28.8%.
In the case of `COc1cccc(/C=C/C(=O)c2cccc(Nc3nc(Nc4ccccc4)nc(Nc4ccccc4)n3)c2)c1`, the growth is 53.5% in the assay with T-47D breast; 99% in the assay with BT-549 breast; 91.4% in the assay with MDA-MB-435 melanoma; 40.5% in the assay with SW-620 colon; 21.9% in the assay on MCF7 breast; 12.8% in the assay on HCT-116 colon. Further, the growth in the assay on HCC-2998 colon is 21.6%; in the assay on KM12 colon, 62.8%.
On to `CN1C(=O)/C(=C2\SC(=Nc3ccccc3)N(Nc3ccccc3)C2=O)c2ccccc21`, for which the growth in the assay on T-47D breast was 82.2%; in the assay on BT-549 breast, 109%; in the assay on MDA-MB-435 melanoma it was 106%; in the assay on SW-620 colon, 98.3%; with MCF7 breast it was 86.2%; in the assay on HCT-116 colon, 104%. Besides, the growth in the assay with HCC-2998 colon is 113%; in the assay on KM12 colon, 103%.
`NC(N)=NS(=O)(=O)c1ccc(NC2=C(I)C(=O)c3ncccc3C2=O)cc1`: the growth in the assay with T-47D breast was 106%; in the assay with BT-549 breast, 108%; in the assay on MDA-MB-435 melanoma it was 109%; in the assay with SW-620 colon, 91.1%; in the assay with MCF7 breast it was 97.9%; in the assay with HCT-116 colon, 102%. Moreover, the growth in the assay on HCC-2998 colon was 111%; in the assay on KM12 colon it was 105%.
As to `O=C(Nc1ccc(Cl)cc1)Oc1c(Cl)c(Cl)c(Cl)c(Cl)c1Cl`, the growth with T-47D breast was 84.3%; with BT-549 breast, 92.6%; with MDA-MB-435 melanoma it was 96.5%; in the assay with SW-620 colon, 101%; in the assay on MCF7 breast, 86%; in the assay with HCT-116 colon, 89.1%. Further, the growth in the assay with HCC-2998 colon is 107%; with KM12 colon it was 96.6%.
